Among the test systems are NCI-H23 lung; NCI-H226 lung; NCI-H322M lung; HOP-62 NSCLC; NCI-H460 lung; HOP-92 NSCLC; NCI-H522 lung; A549/ATCC NSCLC; 786-0 renal; COLO 205 colon.
Holding throughout (assay): NCI-60 one-dose screen, 48 h (100 = growth as untreated, 0 = no growth, -100 = all killed)
Conditions in all cases: 10 µM unless noted

The panel holds about 83,000 compounds, 20% with a hit somewhere; the sample as a whole holds those more often.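 Single-concentration screen, 48 h exposure, 96-well plates. Endpoint: percent growth. Below 10 = active.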 A number with no mark means an inactive call. Active and inactive are the calls of the source.

The record followed here is PubChem BioAssay (NCI).

Turning to `O=S(=O)(NCCNc1nccc(-c2c(-c3ccc(F)c(O)c3)nc3occn23)n1)c1ccc(Cl)cc1`, the growth in the test with NCI-H23 lung is 80.3%; with NCI-H226 lung, 102%; in the test with NCI-H322M lung it was 97.1%; in the test on HOP-62 NSCLC it was 101%; with NCI-H460 lung it was 76.7%; in the test on HOP-92 NSCLC, 70.4%. The growth in the test on NCI-H522 lung was 76.6%; with A549/ATCC NSCLC it was 77.9%; in the test on 786-0 renal, 109%; in the test with COLO 205 colon, 67.7%.

Turning to `Cc1ccc(/C=C2\COc3ccc(O)cc3C2=O)cc1`, the growth was 94.7% in the test on NCI-H23 lung; 97.3% in the test with NCI-H226 lung; 99.6% in the test with NCI-H322M lung; 103% in the test on HOP-62 NSCLC; 100% in the test on NCI-H460 lung; 97.4% in the test on HOP-92 NSCLC. The growth in the test with NCI-H522 lung was 4.44% (active); in the test on A549/ATCC NSCLC, 89.7%; in the test on 786-0 renal it was 86.7%; with COLO 205 colon, 94.3%.

Consider `CCN(CC)CC(O)COc1c(Br)c(Br)c(Br)c2c1OC(C)(C)C2` (stereo not given), for which the growth in the test with NCI-H23 lung was 96.1%; in the test on NCI-H226 lung, 46.4%; with NCI-H322M lung it was 60.7%; in the test with HOP-62 NSCLC, 96.8%; in the test on NCI-H460 lung it was 27.7%; in the test on HOP-92 NSCLC, 28.1%. Further, the growth with NCI-H522 lung was 145%; in the test with A549/ATCC NSCLC it was 132%; in the test with 786-0 renal, 51.3%; in the test on COLO 205 colon it was 67.7%.

Consider `COC(=O)CC[C@H](C)[C@H]1CC[C@H]2[C@@H]3CC[C@@H]4CC5(CC[C@]4(C)[C@H]3CC(=O)[C@]12C)Nc1ccccc1NC5=NC(C)(C)C` (stereo not given in full), for which the growth was 72.8% in the test on NCI-H23 lung; 65.4% in the test with NCI-H226 lung; 95.6% in the test with NCI-H322M lung; 84.3% in the test on HOP-62 NSCLC; 85.5% in the test with NCI-H460 lung; -2.12% (active) in the test with HOP-92 NSCLC. Moreover, the growth in the test with NCI-H522 lung is 75.8%; with A549/ATCC NSCLC it was 82.3%; with 786-0 renal it was 81.1%; in the test with COLO 205 colon it was 66.4%.

Consider `COC(=O)[C@]12CCC(C)(C)C[C@H]1[C@H]1/C(=N/OCCc3nn[nH]n3)C[C@@H]3[C@@]4(C)CC[C@H](OC(C)=O)C(C)(C)[C@@H]4CC[C@@]3(C)[C@]1(C)CC2`, for which the growth in the test on NCI-H23 lung is 28.4%; in the test on NCI-H226 lung, 33.3%; in the test on NCI-H322M lung, 64.6%; in the test on HOP-62 NSCLC it was 34%; with NCI-H460 lung, 9.64% (active); in the test with HOP-92 NSCLC it was 49.9%. Also, the growth in the test with NCI-H522 lung is 38.3%; with A549/ATCC NSCLC, 36.8%; in the test on 786-0 renal, 51.9%; in the test on COLO 205 colon, 41.4%.

For the molecule `COc1ccc2c(c1OC)CO[C@@H]2[C@H]1c2c(cc3c(c2OC)OCO3)CCN1S(=O)(=O)c1cn(C)cn1`, the growth in the test with NCI-H23 lung was 32.9%; in the test with NCI-H226 lung, 73.6%; in the test with NCI-H322M lung it was 48%; in the test with HOP-62 NSCLC, 30.9%; in the test with NCI-H460 lung it was 6.13% (active); with HOP-92 NSCLC, 60.7%. The growth with NCI-H522 lung was 19.4%; in the test on A549/ATCC NSCLC it was 21.2%; with 786-0 renal, 41.9%; in the test with COLO 205 colon it was 0.532% (active).

As to `N#Cc1ccc(O)c(C2=NCC(c3ccccc3)O2)c1` (stereo not given), the growth in the test on NCI-H23 lung was 44.6%; with NCI-H226 lung, 68%; with NCI-H322M lung, 55.9%; in the test on HOP-62 NSCLC it was 29.7%; in the test on NCI-H460 lung, 19.9%; in the test on HOP-92 NSCLC, 60.6%. For the same molecule, the growth was -12.8% (active) in the test on NCI-H522 lung, 32% in the test with A549/ATCC NSCLC, 33.2% in the test on 786-0 renal and 36% with COLO 205 colon.

Take `CCN(CC)Cc1cc(C=C2C(=O)NC(=S)NC2=O)cc(OC)c1O`: the growth in the test with NCI-H23 lung is 98.1%; in the test with NCI-H226 lung it was 107%; in the test with NCI-H322M lung it was 103%; in the test with HOP-62 NSCLC, 106%; in the test with NCI-H460 lung, 104%; in the test on HOP-92 NSCLC it was 104%. The growth in the test on NCI-H522 lung was 104%; in the test with A549/ATCC NSCLC, 109%; with 786-0 renal, 104%; with COLO 205 colon, 117%.

Turning to `Nc1c(C(=O)Nc2ccccc2C(F)(F)F)sc2nc3c(cc12)CCC3`, the growth with NCI-H23 lung was 95.7%; in the test on NCI-H226 lung, 82.6%; in the test on NCI-H322M lung, 87.5%; in the test with HOP-62 NSCLC, 88.6%; with NCI-H460 lung, 105%; with HOP-92 NSCLC, 96.6%. In addition, the growth in the test on NCI-H522 lung is 85.7%; in the test on A549/ATCC NSCLC, 90.4%; in the test with 786-0 renal it was 93%; in the test with COLO 205 colon it was 115%.

As to `C[C@@H](CO)[C@@H]1CCC=C2CC[C@]3(C)[C@H](CC[C@@H]4[C@@]5(C)CCCNC(C)(C)[C@@H]5CC[C@]43C)[C@H]21`, the growth in the test on NCI-H23 lung is 67.9%; with NCI-H226 lung, 94.6%; with NCI-H322M lung, 78.3%; in the test with HOP-62 NSCLC, 91.1%; with NCI-H460 lung it was -67.1% (active); in the test with HOP-92 NSCLC, 75.7%. In addition, the growth with NCI-H522 lung is 82.1%; in the test with A549/ATCC NSCLC, 47%; in the test with 786-0 renal, 70%; with COLO 205 colon, -56.8% (active).

Take `CCn1c(SCC(=O)N/N=C(\C)c2ccc(Cl)cc2)nc2c1c(=O)n(C)c(=O)n2C`: the growth is 102% with NCI-H23 lung; 99.7% in the test on NCI-H226 lung; 96.9% with NCI-H322M lung; 91.8% with HOP-62 NSCLC; 101% in the test with NCI-H460 lung; 103% in the test on HOP-92 NSCLC. Moreover, the growth in the test with NCI-H522 lung was 97.7%; in the test on A549/ATCC NSCLC it was 104%; in the test with 786-0 renal, 101%; in the test on COLO 205 colon, 107%.

As for `O=c1scc(-c2ccc(C(F)(F)F)cc2)s1`, the growth in the test with NCI-H23 lung was 89%; in the test on NCI-H226 lung it was 91%; in the test with NCI-H322M lung, 90.5%; in the test with HOP-62 NSCLC, 92.3%; in the test on NCI-H460 lung it was 102%; in the test on HOP-92 NSCLC it was 81%. In addition, the growth is 67.5% in the test with NCI-H522 lung, 79.1% in the test on A549/ATCC NSCLC, 90.3% in the test on 786-0 renal and 131% in the test on COLO 205 colon.

Regarding `O=C(O)c1ccc(-n2cc(/C=N/Nc3ccccc3)c(-c3ccc(F)cc3F)n2)cc1`, the growth in the test on NCI-H23 lung was 71.5%; with NCI-H226 lung, 84.2%; in the test on NCI-H322M lung, 62.1%; in the test on HOP-62 NSCLC, 40.2%; in the test with NCI-H460 lung, 55.3%; in the test with HOP-92 NSCLC, 83.5%. Besides, the growth in the test on NCI-H522 lung is 26.6%; in the test on A549/ATCC NSCLC it was 60%; with 786-0 renal, 71.5%; in the test with COLO 205 colon it was 108%.
